The full ranking holds about 9,900 sequences; the median of “r (bound/input frequency ratio)” is about 0.7, and the highest 2% start at about 6.5. The full list was thinned out, with the highest values kept by preference.
B1: ENSMUSG00000061578.90|Ksr2|236:240 (ssRNA)
RNA: GGGAGUUCUACAGUCCGACGAUCGCUUCGAUAUCCGCAUGCUAUCUGAUUUUAGAGGUCCCAUUCCAAGAUGGAAGUCACCGGUUGCCGCUGAGCACACAAUUCUGAAGGACAGUAGGCAGUCCUGCAGGUCUUUUUUAGCACAGGGCCUCUCUGGGGACCAGUCCCUGGCCUUCACCCUUCUCCCAUUUUGUAAGAACACUGUUCUAACUCACCUCAUGCCCACGCUACCCUGGGCAACUGGAGAACACCAUAGCGUUUCAGCUGAUGUGACAUUUGCACACACCUUUACCAGUUCACCAUCCUCUUGCGGUCGCACUAGUGUGGAAUUCUCGGGUGUCAAGG
B2: ENSMUSG00000090935.515|Synj2bp (ssRNA)
RNA: GGGAGUUCUACAGUCCGACGAUCGCUUCGAUAUCCGCAUGCUAUGGAGGCCCAGUGUCUGCUACCCUUCUUGUAUCUGAUGGCAUGGGUAACAGCUCUGCCAUGGGCCUGCUUACUUCUAGUAUUCACCUCAGGGCUUGGAAAUUGGUUUUGAAAGGCUUUUAGACAUAGAAAGUAAAACUAAUGGCAAGGAGGAUAAAACACUGUUGUGUGUUGUAUUGUUGAUCUAAAUAAAAAAUAUCAUUGGUAGAAGUUUUACUUUGGUUGAUAAGGAUUCUGAUAACAUUUGGGUCUCCUUAGGAAACUCUUGCGGUCGCACUAGUGUGGAAUUCUCGGGUGUCAAGG
B3: ENSMUSG00000031028.314|Tub|85:89 (ssRNA)
RNA: GGGAGUUCUACAGUCCGACGAUCGCUUCGAUAUCCGCAUGCUAUUUCUAGAGGGCAGUAGGACUUCCAUGCUGGGGCUGGCCUAUCUCCUGAUGAAAGAUUACAGUGCCAUCUCCUUCCCAUAGUUCACACACUGCCCUCCCUCCCUGACUUUAUAGGGAGAAAUCUCCUGACAUUAGAGGUGAUAGAAACCAGAGCUUUAGUCUAGUCAGGCUGUUUCUCUGGGUUGACAAGUUUAAGGUUGAACAGGCUGAUUUCUGGAAUCUCAUGAGUGGAGGGGACCCUGGUGGUUAAGAGCGGAACUCUCUUGCGGUCGCACUAGUGUGGAAUUCUCGGGUGUCAAGG
B4: ENSMUSG00000029636.395|Wasf3|50:54 (ssRNA)
RNA: GGGAGUUCUACAGUCCGACGAUCGCUUCGAUAUCCGCAUGCUAAAUCUACAGAUCGCAAGGUUGUUUUAUAUUAUCCCCUUAUAGUGUUCCAACACAAUUGUAGCUGAGUUUCAGAUACGGUAUUUUCUCAUAGUGUAAACUCAGGCAGAUGAAUAGCUGGAGAGUGGGUGGAUGGAUGGGUGAGUAUAUGGGUAGAUAAAUGGAUGAGUGGAUGGGUGGGUUAGGUGGGUAAGUAGCUAGGUGGAUGGGUGGGUGGAUACAUGGAUGAGUGGAUGGGUGGAUUGGUGGGUGAGUGGAUAGGUCUCUUGCGGUCGCACUAGUGUGGAAUUCUCGGGUGUCAAGG
B5: ENSMUSG00000029636.416|Wasf3 (ssRNA)
RNA: GGGAGUUCUACAGUCCGACGAUCGCUUCGAUAUCCGCAUGCUAUGGAUGGAUGGGUGAGUAUAUGGGUAGAUAAAUGGAUGAGUGGAUGGGUGGGUUAGGUGGGUAAGUAGCUAGGUGGAUGGGUGGGUGGAUACAUGGAUGAGUGGAUGGGUGGAUUGGUGGGUGAGUGGAUAGGUGAAUGGAUGAUAGGUGGUGGAUGGUUGAGUGGGUGGAUUCAUGAUGGAUGGAUGGAUGGAUGGAUGGAUGGAUGGAUGGAUGAGUGGAUGGAUAAUAGGUUGAUGGGUGGAUAGGUAGAUGAGUGACUCUUGCGGUCGCACUAGUGUGGAAUUCUCGGGUGUCAAGG
B6: ENSMUSG00000029636.403|Wasf3 (ssRNA)
RNA: GGGAGUUCUACAGUCCGACGAUCGCUUCGAUAUCCGCAUGCUAAUGUGUAUUGUAGCUGAGUUUCAGAUACGGUAUUUUCUCAUAGUGUAAACUCAGGCAGAUGAAUAGCUGGAGAGUGGGUGGAUGGAUGGGUGAGUAUAUGGGUAGAUAAAUGGAUGAGUGGAUGGGUGGGUUAGGUGGGUAAGUAGCUAGGUGGAUGGGUGGGUGGAUACAUGGAUGAGUGGAUGGGUGGAUUGGUGGGUGAGUGGAUAGGUGAAUGGAUGAUAGGUGGUGGAUGGUUGAGUGGGUGGAUUCAUGAUGGACUCUUGCGGUCGCACUAGUGUGGAAUUCUCGGGUGUCAAGG
B7: ENSMUSG00000029636.415|Wasf3 (ssRNA)
RNA: GGGAGUUCUACAGUCCGACGAUCGCUUCGAUAUCCGCAUGCUAAGUGGGUGGAUGGAUGGGUGAGUAUAUGGGUAGAUAAAUGGAUGAGUGGAUGGGUGGGUUAGGUGGGUAAGUAGCUAGGUGGAUGGGUGGGUGGAUACAUGGAUGAGUGGAUGGGUGGAUUGGUGGGUGAGUGGAUAGGUGAAUGGAUGAUAGGUGGUGGAUGGUUGAGUGGGUGGAUUCAUGAUGGAUGGAUGGAUGGAUGGAUGGAUGGAUGGAUGGAUGAGUGGAUGGAUAAUAGGUUGAUGGGUGGAUAGGUAGAUCUCUUGCGGUCGCACUAGUGUGGAAUUCUCGGGUGUCAAGG
B8: ENSMUSG00000029636.401|Wasf3|14:18 (ssRNA)
RNA: GGGAGUUCUACAGUCCGACGAUCGCUUCGAUAUCCGCAUGCUAUUAUAGUGUUCCAACACAAUUGUAGCUGAGUUUCAGAUACGGUAUUUUCUCAUAGUGUAAACUCAGGCAGAUGAAUAGCUGGAGAGUGGGUGGAUGGAUGGGUGAGUAUAUGGGUAGAUAAAUGGAUGAGUGGAUGGGUGGGUUAGGUGGGUAAGUAGCUAGGUGGAUGGGUGGGUGGAUACAUGGAUGAGUGGAUGGGUGGAUUGGUGGGUGAGUGGAUAGGUGAAUGGAUGAUAGGUGGUGGAUGGUUGAGUGGGUGGCUCUUGCGGUCGCACUAGUGUGGAAUUCUCGGGUGUCAAGG
B9: ENSMUSG00000029636.407|Wasf3 (ssRNA)
RNA: GGGAGUUCUACAGUCCGACGAUCGCUUCGAUAUCCGCAUGCUAAUACGGUAUUUUCUCAUAGUGUAAACUCAGGCAGAUGAAUAGCUGGAGAGUGGGUGGAUGGAUGGGUGAGUAUAUGGGUAGAUAAAUGGAUGAGUGGAUGGGUGGGUUAGGUGGGUAAGUAGCUAGGUGGAUGGGUGGGUGGAUACAUGGAUGAGUGGAUGGGUGGAUUGGUGGGUGAGUGGAUAGGUGAAUGGAUGAUAGGUGGUGGAUGGUUGAGUGGGUGGAUUCAUGAUGGAUGGAUGGAUGGAUGGAUGGAUGGACUCUUGCGGUCGCACUAGUGUGGAAUUCUCGGGUGUCAAGG
B10: ENSMUSG00000029636.392|Wasf3|68:72 (ssRNA)
RNA: GGGAGUUCUACAGUCCGACGAUCGCUUCGAUAUCCGCAUGCUACAUUUCAUGCUUAUACUUAAUCUACAGAUCGCAAGGUUGUUUUAUAUUAUCCCCUUAUAGUGUUCCAACACAAUUGUAGCUGAGUUUCAGAUACGGUAUUUUCUCAUAGUGUAAACUCAGGCAGAUGAAUAGCUGGAGAGUGGGUGGAUGGAUGGGUGAGUAUAUGGGUAGAUAAAUGGAUGAGUGGAUGGGUGGGUUAGGUGGGUAAGUAGCUAGGUGGAUGGGUGGGUGGAUACAUGGAUGAGUGGAUGGGUGGAUUGCUCUUGCGGUCGCACUAGUGUGGAAUUCUCGGGUGUCAAGG
B11: ENSMUSG00000029636.410|Wasf3 (ssRNA)
RNA: GGGAGUUCUACAGUCCGACGAUCGCUUCGAUAUCCGCAUGCUAGUGUAAACUCAGGCAGAUGAAUAGCUGGAGAGUGGGUGGAUGGAUGGGUGAGUAUAUGGGUAGAUAAAUGGAUGAGUGGAUGGGUGGGUUAGGUGGGUAAGUAGCUAGGUGGAUGGGUGGGUGGAUACAUGGAUGAGUGGAUGGGUGGAUUGGUGGGUGAGUGGAUAGGUGAAUGGAUGAUAGGUGGUGGAUGGUUGAGUGGGUGGAUUCAUGAUGGAUGGAUGGAUGGAUGGAUGGAUGGAUGGAUGGAUGAGUGGAUGCUCUUGCGGUCGCACUAGUGUGGAAUUCUCGGGUGUCAAGG
B12: ENSMUSG00000029636.408|Wasf3 (ssRNA)
RNA: GGGAGUUCUACAGUCCGACGAUCGCUUCGAUAUCCGCAUGCUAUAUUUUCUCAUAGUGUAAACUCAGGCAGAUGAAUAGCUGGAGAGUGGGUGGAUGGAUGGGUGAGUAUAUGGGUAGAUAAAUGGAUGAGUGGAUGGGUGGGUUAGGUGGGUAAGUAGCUAGGUGGAUGGGUGGGUGGAUACAUGGAUGAGUGGAUGGGUGGAUUGGUGGGUGAGUGGAUAGGUGAAUGGAUGAUAGGUGGUGGAUGGUUGAGUGGGUGGAUUCAUGAUGGAUGGAUGGAUGGAUGGAUGGAUGGAUGGAUGCUCUUGCGGUCGCACUAGUGUGGAAUUCUCGGGUGUCAAGG
B13: ENSMUSG00000029636.411|Wasf3 (ssRNA)
RNA: GGGAGUUCUACAGUCCGACGAUCGCUUCGAUAUCCGCAUGCUAACUCAGGCAGAUGAAUAGCUGGAGAGUGGGUGGAUGGAUGGGUGAGUAUAUGGGUAGAUAAAUGGAUGAGUGGAUGGGUGGGUUAGGUGGGUAAGUAGCUAGGUGGAUGGGUGGGUGGAUACAUGGAUGAGUGGAUGGGUGGAUUGGUGGGUGAGUGGAUAGGUGAAUGGAUGAUAGGUGGUGGAUGGUUGAGUGGGUGGAUUCAUGAUGGAUGGAUGGAUGGAUGGAUGGAUGGAUGGAUGGAUGAGUGGAUGGAUAAUCUCUUGCGGUCGCACUAGUGUGGAAUUCUCGGGUGUCAAGG
B14: ENSMUSG00000029636.397|Wasf3 (ssRNA)
RNA: GGGAGUUCUACAGUCCGACGAUCGCUUCGAUAUCCGCAUGCUAGCAAGGUUGUUUUAUAUUAUCCCCUUAUAGUGUUCCAUGUGUAUUGUAGCUGAGUUUCAGAUACGGUAUUUUCUCAUAGUGUAAACUCAGGCAGAUGAAUAGCUGGAGAGUGGGUGGAUGGAUGGGUGAGUAUAUGGGUAGAUAAAUGGAUGAGUGGAUGGGUGGGUUAGGUGGGUAAGUAGCUAGGUGGAUGGGUGGGUGGAUACAUGGAUGAGUGGAUGGGUGGAUUGGUGGGUGAGUGGAUAGGUGAAUGGAUGAUACUCUUGCGGUCGCACUAGUGUGGAAUUCUCGGGUGUCAAGG
B15: ENSMUSG00000029636.393|Wasf3|62:66 (ssRNA)
RNA: GGGAGUUCUACAGUCCGACGAUCGCUUCGAUAUCCGCAUGCUAAUGCUUAUACUUAAUCUACAGAUCGCAAGGUUGUUUUAUAUUAUCCCCUUAUAGUGUUCCAACACAAUUGUAGCUGAGUUUCAGAUACGGUAUUUUCUCAUAGUGUAAACUCAGGCAGAUGAAUAGCUGGAGAGUGGGUGGAUGGAUGGGUGAGUAUAUGGGUAGAUAAAUGGAUGAGUGGAUGGGUGGGUUAGGUGGGUAAGUAGCUAGGUGGAUGGGUGGGUGGAUACAUGGAUGAGUGGAUGGGUGGAUUGGUGGGUCUCUUGCGGUCGCACUAGUGUGGAAUUCUCGGGUGUCAAGG

Target: TDP-43 (Homo sapiens, UniProt Q13148 1-414)
Experiment: RNA Bind-n-Seq with designed 260-mer pool; 25 mM Tris-HCl, 150 mM KCl, 3 mM MgCl2, BSA (printed 500 mg/mL), 20 units/mL SUPERase IN; pH not stated; 500 nM RNA pool, 1 h, 4 C; TDP-43 5, 50, 500 nM; high values mean tight binding
Conditions: protein: recombinant; tags: SBP (GST cleaved off with PreScission; pGEX-GST-SBP)
In short: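 For each oligo, R gives binding as its mapped-read-normalized abundance after pulldown divided by its abundance in input. Bead-captured SBP-tagged TDP-43 (5, 50 or 500 nM) was incubated with 500 nM of an in vitro-transcribed 260-nt 3′ UTR oligo pool for 1 h at 4 °C in 25 mM Tris-HCl, 150 mM KCl, 3 mM MgCl2, BSA and SUPERase IN on streptavidin beads. Washed, biotin-eluted RNA was reverse transcribed, PCR-amplified and sequenced.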

Chain of TDP-43 (Q13148 whole entry): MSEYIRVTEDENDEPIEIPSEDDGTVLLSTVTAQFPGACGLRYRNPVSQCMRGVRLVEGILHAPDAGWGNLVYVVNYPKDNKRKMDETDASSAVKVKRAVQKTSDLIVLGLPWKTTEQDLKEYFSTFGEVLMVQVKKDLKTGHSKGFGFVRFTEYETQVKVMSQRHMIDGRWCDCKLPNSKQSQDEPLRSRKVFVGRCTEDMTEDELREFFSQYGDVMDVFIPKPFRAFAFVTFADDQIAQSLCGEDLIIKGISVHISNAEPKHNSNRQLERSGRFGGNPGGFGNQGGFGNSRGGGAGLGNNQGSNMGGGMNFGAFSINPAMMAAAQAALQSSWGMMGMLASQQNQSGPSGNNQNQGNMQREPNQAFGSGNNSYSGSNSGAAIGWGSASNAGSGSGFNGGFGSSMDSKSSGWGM

Binder | binding signal
B1 | 0.502 R (bound/input frequency ratio)
B2 | 0.412 R (bound/input frequency ratio)
B3 | 1.56 R (bound/input frequency ratio)
B4 | 4.72 R (bound/input frequency ratio)
B5 | 6.38 R (bound/input frequency ratio)
B6 | 15.4 R (bound/input frequency ratio)
B7 | 2.19 R (bound/input frequency ratio)
B8 | 4.07 R (bound/input frequency ratio)
B9 | 3.52 R (bound/input frequency ratio)
B10 | 4.14 R (bound/input frequency ratio)
B11 | 2.97 R (bound/input frequency ratio)
B12 | 20.3 R (bound/input frequency ratio)
B13 | 7.25 R (bound/input frequency ratio)
B14 | 4.09 R (bound/input frequency ratio)
B15 | 6.94 R (bound/input frequency ratio)
